Screens as filed in PubChem BioAssay.
Shiga inhibitor: blocks Shiga toxin action in Vero cells. Vero cells, Shiga toxin protein synthesis inhibition reporter. inhibition, % at 38.7 µM. 290,000 compounds, 9.2% hits. AID 2315; in the data active = inhibition mostly above about 28%, no sharp cut-off; inactive = mostly below about 43%; note: 0% is about no effect
Giardia FBPA inh: inhibitors of Giardia lamblia fructose-1,6-bisphosphate aldolase; purified Giardia FBPA; Potency, µM (top dose mostly 59.6 µM), for inactives: top-dose activity, negative = inhibition, hits mostly inhibitors; 290,000 compounds, 0.71% hits; AID 2451; note: potency is the fitted concentration of half-maximal effect; % is set by controls: 0 for no effect and ±100 for the full control effect; nearly all actives have a fitted effect of over 55% in size
Target sequence (A8B2U2 whole entry, looked up): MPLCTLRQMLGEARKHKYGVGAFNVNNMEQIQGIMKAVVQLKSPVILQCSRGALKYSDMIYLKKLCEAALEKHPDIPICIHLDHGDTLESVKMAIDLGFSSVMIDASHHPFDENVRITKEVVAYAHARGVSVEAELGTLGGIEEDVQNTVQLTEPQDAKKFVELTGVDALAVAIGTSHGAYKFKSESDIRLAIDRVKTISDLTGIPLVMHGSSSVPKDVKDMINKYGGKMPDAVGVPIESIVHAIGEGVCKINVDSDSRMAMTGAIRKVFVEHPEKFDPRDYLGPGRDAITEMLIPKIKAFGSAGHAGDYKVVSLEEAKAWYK
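40 nM FBPA preincubated 10 min at RT with compound (up to 57.5 uM final), then substrate plus GAPDH/TPI/NAD/arsenate coupling and diaphorase/resazurin added. Fluorescence read after 20 min at RT, 525/598 nm.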
LmPK inh: blocks Leishmania mexicana pyruvate kinase activity | Potency, µM (titrated, usually from 57.5 µM), for the others: at the highest dose activity change, negative = inhibition, most hits filed as inhibitors | Q27686 | 290,000 compounds, 0.37% hits | purified LmPK, Kinase-Glo ATP luminescence, 1 h; note: potency is the fitted concentration of half-maximal effect; % is set by controls: 0 for no effect and ±100 for the full control effect
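Kinase-Glo luminescence read after 1 h RT reaction of 0.1 nM LmPK with 0.5 mM PEP and 0.1 mM ADP. Activity scaled between uninhibited and enzyme-free controls.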
TbPYK inhibitor: blocks Trypanosoma brucei pyruvate kinase. Q57TT1. TbPYK enzyme, Kinase-Glo Plus ATP luminescence, 45 min. Potency, µM (highest dose often 76.8 µM), inactives show top-dose activity, negative = inhibition, actives largely listed as inhibitors. 410,000 compounds, 0.12% hits. AID 624173; note: potency is the fitted concentration of half-maximal effect; % is set by controls: 0 for no effect and ±100 for the full control effect; nearly all actives have a fitted effect of over 50% in size
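Quantitative HTS: titrated library compounds versus trypanosomal pyruvate kinase in TEA buffer (pH 7.2) containing KCl, MgCl2, BSA and Tween-20. Reactions were initiated with ADP, 130 uM final. Kinase-Glo Plus luminescence was read after 45 min at RT.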
Sm TGR block: S. mansoni TGR enzyme inhibition | Q962Y6 | purified TGR, DTNB reduction, TNB absorbance 405 nm | Potency, µM (series often up to 114 µM), for the others: top-dose activity change, negative = inhibition, hits mostly inhibitors | 360,000 compounds, 3% hits | AID 485364; note: potency is the fitted concentration of half-maximal effect; % is set by controls: 0 for no effect and ±100 for the full control effect; nearly all actives have a fitted effect of over 60% in size
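Kinetic colorimetric format: TGR-catalysed, NADPH-driven DTNB reduction monitored via TNB absorbance. Enzyme dispensed at 20 nM; compound exposure 15 min at room temperature before reaction start.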
CHX counter: counter-screen hit for Shiga toxin inhibitors, cycloheximide | cell reporter, cycloheximide protein synthesis inhibition counterscreen | max response, % | 300,000 compounds, 12% hits | AID 2314; in the data active = max response mostly above about 13%, no sharp cut-off; inactive = mostly below about 14%; note: read at 38.3 µM for the half of the compounds with a filed dose; 0% is about no effect
Starred values were filed as active, the others as inactive; i = inactive; ? = inconclusive; . = not tested or not shown; [ ] = remark or other dose. The entries come from a sample that favours hits as a whole. Unless noted, calls come from the whole dose curve; as a rule, active = well fitted curve in the direction sought with a large enough effect; inconclusive = small, poorly fitted or top-dose-only effect, or another doubt; inactive = no such curve, though single readings can be large; an effect the other way counts as inactive or inconclusive.

SMILES	Shiga inhibitor	Giardia FBPA inh	LmPK inh	TbPYK inhibitor	Sm TGR block	CHX counter
Cc1ccc(C2=CC(c3ccc(N(C)C)cc3)n3nnnc3N2)cc1 (stereo not drawn)	23.9	-11.3%	5.8%	-1.5%	?	25.6*
Cc1csc(NC(=O)c2cc(-c3ccco3)nc3ccccc23)n1	6.8	-4.8%	-3.1%	-6.1%	?	9.1
COc1ccc(CCNC(=O)c2c(O)c3ccccc3[nH]c2=O)cc1	-13.6	-0.9%	-0.9%	-1.6%	1.6%	5.6
Cc1ccc2nc3nc4ccc[nH]c4cc3c2c1	.	-6.6%[12.9 µM]	.	.	.	.
COc1ccc(Oc2nc(-c3ccccn3)nc3ccccc23)cc1	56.0*	-7.2%	-1.4%	-0.8%	12.4%	48.2*
CCOc1ccc(OCc2ccc(C(=O)N3CCCCC3)o2)cc1	40.4*	.	-9.6%	9.1%	-19.6%	23.2*
COCCn1c(C)cc(C(=O)CSc2ncn[nH]2)c1C	71.2*	-13.3%	-0.2%	-13.6%	-9.5%	36.0*
CCN1C(C)=C(C(=O)OC)C(c2ccccc2)N2C(=O)[C@](O)(C(=O)OC)CC(C(C)=O)=C12 (stereo partly drawn)	.	0.8%[12.9 µM]	.	.	.	.
Cc1ccc(C)c(Cn2c(=O)n(C(C)C)c(=O)c3oc4ccccc4c32)c1	.	.	.	1.5%	7.5%	.
Cc1nc(NC(=O)C23CC4CC(CC(C4)C2)C3)sc1Cc1ccc2c(c1)OCO2	66.7*	1.4%	6.1%	2.5%	1.0%	24.9*
COc1ccc(C2Nc3ccccc3NC3=C2C(=O)CC(C)(C)C3)cc1O (stereo not drawn)	70.4*	-10.9%	0.6%	?	-7.5%	24.3*
Cc1ccc(Nc2nc3c(c(=O)[nH]c(=O)n3C)n2Cc2ccc(F)cc2)cc1	25.8*	1.5%	1.2%	0.6%	-19.1%	12.5*
COc1ccc(C2C(C(=O)c3cccs3)=C(O)C(=O)N2c2cccc(C)n2)cc1OC (stereo not drawn)	31.7*	-23.1%	-4.7%	0.2%	5.2%	19.5*
CS(=O)(=O)N1N=C(c2ccccc2)CC1c1ccc2nccnc2c1 (stereo not drawn)	63.3*	0.5%	-0.5%	-0.6%	-9.8%	18.3
Cc1cc(C)nc(SCc2cn3ccccc3n2)n1	26.7	-14.7%	0.9%	-0.7%	-6.9%	22.4*
CCC1CCc2c(c3ccccc3[nH]c2=O)O1 (stereo not drawn)	-13.1	1.7%	-2.3%	1.3%	-15.6%	11.4
O=C1C2C3C=CC(C4CC34)C2C(=O)N1/N=C/c1ccc(-c2ccc([N+](=O)[O-])cc2)o1 (stereo not drawn)	36.2	-1.0%	7.8%	2.6%	-11.2%	-1.9
COc1cc(OC)cc(C(=O)NC(=S)Nc2ccc(Cl)c(C(=O)O)c2)c1	-4.1	-17.7%	-4.3%	2.9%	22.4µM*	-3.9
Cc1ccnc2nc(C(=O)Nc3ccc(N4CCOCC4)cc3)nn12	74.3*	-13.2%	?	?	0.0%	27.6*
O=C(C[n+]1ccc(Cc2ccccc2)cc1)Nc1ccccc1	39.4*	-3.3%	3.1%	2.1%	-8.1%	25.3
CCC(=O)Nc1cc2nn(-c3ccc(C)cc3)nc2cc1C	109.0*	3.7%	3.3%	5.4%	-1.8%	44.1*
C#CC(C)(CC)NC(=O)c1cc2c(n(-c3ccc(Cl)cc3)c1=O)CC(C)(C)CC2=O (stereo not drawn)	.	.	.	0.2%	0.8%	.
COc1ccc(-n2c(/C=C/c3ccccc3F)nc3cc(OC)c(OC)cc3c2=O)cc1Cl	.	.	.	-3.1%	-0.9%	.
COc1ccc(NC(=O)Nc2ccc3oc(C)nc3c2)cc1	67.4*	-5.5%	-0.7%	-1.3%	36.2%	30.1*
CCOc1ccc(-c2nnc(NC(=O)c3ccc(OCC(C)C)c(OC)c3)o2)cc1	45.1	3.8%	-4.4%	-3.0%	0.9%	25.5*
SMILES	Shiga inhibitor	Giardia FBPA inh	LmPK inh	TbPYK inhibitor	Sm TGR block	CHX counter
O=C(Nc1ccc2c(c1)OCO2)c1ccc(COc2ccc3c(c2)CCC3)o1	44.6*	-13.9%	-1.3%	-0.2%	-3.5%	43.0*
Cc1ccc(NC(=O)Nc2ccc3c(c2)CCC3)cc1C	29.1	.	-1.9%	-5.5%	-0.1%	17.7
N#C/C(=N\Nc1ccc(S(=O)(=O)N2CCOCC2)cc1)C(N)=S	1.0	?	-5.2%	-20.6%	0.8%	-1.1
CCOc1ccc(-c2csc(NC(=O)c3cccc(N4C(=O)CCC4=O)c3)n2)cc1	7.7	-16.0%	-3.1%	-3.6%	6.8%	-1.2
Cc1ccc(C)c(CSc2nc(-c3ccccc3F)nc3c2Cc2c(CO)cnc(C)c2O3)c1	.	.	.	3.4%	1.0%	.
O=c1cc(-c2cccc(-c3ccc(C(F)(F)F)cc3)c2)c2cc3c(cc2o1)OCO3	i	-3.6%	.	.	.	8.5
CC(=O)Oc1c(Br)cc(N(C(C)=O)S(=O)(=O)c2ccccc2)c2ccccc12	.	28.2µM*	?	-18.4%	3.55µM*	1.9
c1cncc(CNc2ccnc(-c3cccnc3)n2)c1	.	-7.2%	.	.	.	.
Cc1cc(Br)ccc1NC(=O)C1(S(=O)(=O)c2ccc(Cl)cc2)CC1	.	.	.	-4.4%	-2.4%	.
COCCCNC(=O)c1sc2ncnc(N3CCc4ccccc4C3)c2c1C	8.7	-20.9%	2.5%	-9.2%	-2.4%	11.6*
Fc1ccc2nc(Nc3ccccc3)sc2c1	117.9*	-9.6%	-5.8%	-3.0%	2.9%	36.1*
O=C(CSc1n[nH]c(-c2ccccc2Cl)n1)N1CCN(c2ccccc2)CC1	.	.	.	-2.2%	1.1%	.
O=C(NCCN1CCOCC1)Nc1ccc(Cl)cc1	21.8	1.5%	8.2%	-0.7%	5.1%	13.1*
O=C(c1cc2cc(Br)ccc2[nH]1)N1CCc2ccccc21	16.5	-7.9%	5.4%	-4.6%	1.0%	18.6*
COc1cc(/C=N\NC(=O)c2cccnc2)ccc1OC(=O)c1ccccc1Cl	-8.0	-2.7%	-0.5%	-6.9%	-9.0%	-0.5
COc1ccc(/C=C2\N=C(c3ccc(C)cc3)OC2=O)cc1	.	8.2%	0.8%	-0.8%	9.5%	1.1
O=C(N/N=C/c1ccc(F)cc1)c1cccc(NC(=O)c2ccc(F)cc2)c1	99.7*	7.5%	-1.2%	-3.0%	1.7%	33.7*
Cc1cc(C)nc(NC(=O)CSc2ccccn2)n1	-6.3	0.5%	7.1%	0.3%	-17.3%	2.3
O=C(Nc1nc2ccccc2[nH]1)c1ccc(Cl)cc1	18.3	12.7%	-16.4%	-14.6%	8.3%	7.7
O=C(CNC(=O)c1ccccc1)c1ccccc1	.	.	.	-0.6%	-10.6%	.
Cc1ccc(NC(=O)Nc2cccc([N+](=O)[O-])c2)cc1F	53.9*	-1.4%	0.1%	-5.7%	-8.4%	31.1*
COc1cccc(OCC(=O)O/N=C(\N)c2ccncc2)c1	59.3*	3.5%	0.6%	0.4%	5.4%	27.7*
CC1(C(=O)Nc2ccc3ccccc3c2)CC1(Br)Br (stereo not drawn)	65.3*	-11.1%	0.8%	-15.4%	.	28.9*
CCCCCCn1c(=O)n2n(c1=O)[C@@H]1CN(S(=O)(=O)c3ccc(C)cc3)C[C@]1(O)[C@@H](OC(=O)Nc1c(C)noc1C)C2	.	.	.	0.3%	.	.
O=C(c1ccccc1)c1cnc(-c2ccccc2)s1	47.4	3.0%	-1.3%	1.2%	10.7%	9.4
